From PubChem
D1 antag: antagonists of human D1 dopamine receptor; P21728; HEK293 TREx D1 cells, calcium flux, dopamine EC80; stronger effect = lower value; activity change, negative = inhibition, % at 10 µM; hit rate 3.2% among 360,000; AID 504652; in the data active = activity change below about -30%; also: % is scaled to controls: 0 for no effect and ±100 for the full control effect
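HEK293 T-REx cells expressing inducible, force-coupled D1 receptor; no-wash Ca dye, 30–90 min RT. Cmpd → 180 s read at 1 Hz → EC80 DA → 180 s read.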
TRHR agonist: agonists of human TRH receptor | TRHR cells, calcium flux fluo-8, FDSS agonist mode | activation, % at 2 µM | hit rate 0.18% among 360,000 | AID 493084; also: 0% is about no effect
Target sequence (P34981 whole entry, looked up): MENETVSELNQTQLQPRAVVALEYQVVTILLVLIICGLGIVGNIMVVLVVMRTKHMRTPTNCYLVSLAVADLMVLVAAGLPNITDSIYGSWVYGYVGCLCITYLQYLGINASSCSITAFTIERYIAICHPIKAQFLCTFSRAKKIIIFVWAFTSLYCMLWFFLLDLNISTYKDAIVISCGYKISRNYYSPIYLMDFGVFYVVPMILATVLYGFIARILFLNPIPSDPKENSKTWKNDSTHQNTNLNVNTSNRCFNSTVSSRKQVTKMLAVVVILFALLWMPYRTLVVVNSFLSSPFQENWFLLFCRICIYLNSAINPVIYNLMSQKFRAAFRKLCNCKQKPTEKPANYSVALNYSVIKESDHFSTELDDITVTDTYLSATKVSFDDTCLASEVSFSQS
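TRHR-expressing cells, plated overnight in medium with 10% serum, were loaded with fluo-8 calcium dye at room temperature. After a 10 s baseline, library compound was pin-added and calcium release was recorded kinetically (ex 480/em 530) as agonist response.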
D1 agonist: agonists of human D1 dopamine receptor. AID 504660. hit rate 1% among 360,000. activation, % at 2 µM. HEK293 T-REx D1 cells, calcium flux, agonist mode. P21728; also: 0% is about no effect
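Inducible HEK293 T-REx D1 cells, force-coupled to calcium signalling, were plated at 4000 cells/well with tetracycline and held overnight at 30 C. After no-wash calcium dye loading, compound-evoked calcium rise over 180 s flagged agonists.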
TRHR PAM: allosteric enhancers of human TRH receptor. P34981. TRHR cells, fluo-8 calcium fluorescence, EC20 TRH enhancement. enhancement, % at 2 µM. hit rate 0.66% among 360,000. AID 493056; in the data active = enhancement above about 30%; also: 0% is about no effect
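Enhancer read-out: after compound pinning and an initial kinetic agonist-mode read, an EC20 of TRH (10 nM final) was injected and fluo-8 calcium signal (Ex 480/Em 530) followed at 1 s/cycle for 100 cycles in TRHR-expressing cells.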
D1 PAM: potentiators of human D1 dopamine receptor; P21728; HEK293 TREx D1 cells, calcium flux, dopamine EC20 potentiation; hit rate 0.036% among 360,000; potentiation, % at 10 µM; in the data active = potentiation above about 30%; also: 0% is about no effect
An asterisk follows results filed as active; . = no result given. The list is not random: actives were taken first. Their share in the collection is about 4.6%. Rule as the data show it, unless noted: active = activation above about 30%; inactive = the rest.

SMILES	D1 antag	TRHR agonist	D1 agonist	TRHR PAM	D1 PAM
Cc1ccc(O)c(NC(=O)c2cc([N+](=O)[O-])ccc2Cl)c1	-30*	-2	8	9	-4
COc1ccc(-c2noc(CN(C)C(=O)c3ccoc3C)n2)cc1	-20	-1	12	4	-3
CSc1ccc(Cn2nnc(C(=O)NCc3ccccc3)c2N)cc1	-4	3	49*	-4	7
Cc1cccc(N2C(=O)CSC23CCCCC3)c1	-34*	0	2	1	-8
COC(=O)c1onc(-c2ccccc2)c1C(=O)OC	-36*	0	3	4	-1
CN1/C(=C\C(=O)c2cccc(S(=O)(=O)N3CCCCC3)c2)C(C)(C)c2ccccc21	-4	0	1	30*	-7
CCOC(=O)c1c(C)[nH]c(C(=O)COC(=O)CN2C(=O)C3CCCCC3C2=O)c1C (stereo unspecified)	-16	0	6	31*	1
COc1ccc(Nc2nc(N)c3ccccc3n2)c(OC)c1	-37*	-1	1	1	-7
CCOc1ccc2c(c1)ncn2Cc1ccccc1	-12	-1	3	-13	-3
COc1ccc(-c2noc(N3CCC(C(=O)N4CCN(c5ccccc5OC)CC4)CC3)n2)cc1	-56*	1	8	-10	-4
CC(OC(=O)CCCN=C1NS(=O)(=O)c2ccccc21)C(=O)Nc1ccc(F)c(F)c1F (stereo unspecified)	-1	-1	33*	-2	-3
CCCCCC(=O)Nc1cccc(C2=NOC3(C2)C[C@H](C(N)=O)N(C(=O)CCCCC)C3)c1 (stereo partly specified)	5	0	0	2	4
CCOC(=O)NC(=O)c1cn(Nc2ncc(Cl)cc2C(F)(F)F)c(=O)[nH]c1=O	-44*	0	2	3	-2
CC(C)CN(C(=O)COc1ccc(-c2nnco2)cc1)C1CCS(=O)(=O)C1 (stereo unspecified)	-47*	1	1	-3	3
CC(=O)Nc1ccc(OCC(O)Cn2cnc3ccccc32)cc1 (stereo unspecified)	-12	1	2	2	-4
Cc1ccc(C2=NN(C(=O)CNCCO)C(c3cccs3)C2)cc1 (stereo unspecified)	-33*	1	2	3	-5
Cc1ccc(S(=O)(=O)Nc2ccc3c(c2)CCCN3C(=O)c2cccs2)cc1	-17	-2	11	0	0
Cc1cccc(C)c1OCCn1nnc2ccccc21	-42*	0	8	9	-2
Cn1ccnc1C(=O)c1cccc([N+](=O)[O-])c1	1	0	1	2	-4
O=C(NCCc1ccccc1)c1ccccc1[N+](=O)[O-]	-5	0	-1	1	-8
O=C(CC(=O)N/N=C/c1c(F)cccc1Cl)NCc1ccccc1	-81*	1	0	-3	-4
Cc1cc(=O)[nH]c2c1c(C)nn2C(C)(C)C	-26	-1	0	-4	0
COc1ccccc1-c1ccc(SCc2ccccc2)nn1	-23	0	5	6	-4
O=C(Cn1cncn1)N/N=C/c1ccccc1Cl	-11	1	0	32*	-8
CC(=O)Nc1ccc(Nc2cc(C)nc3c(-c4ccccc4)cnn23)cc1	-40*	4	11	2	-12
SMILES	D1 antag	TRHR agonist	D1 agonist	TRHR PAM	D1 PAM
CC12CCC(C(=O)Nc3nccs3)(OC1=O)C2(C)C (stereo unspecified)	-31*	0	0	3	-2
CC(C)(C)OC(=O)N1CCC(c2c(C(=O)NCCN3CCC(Cc4ccccc4)CC3)cnn2-c2ccc(F)cc2)CC1	-10	2	40*	3	2
CC1CCN(C(=O)C2CCN(CC(C)c3ccccc3)CC2)CC1 (stereo unspecified)	-3	0	0	5	3
CN(C)c1ccc(/C=C(\C#N)c2ccccc2)cc1	-4	0	1	0	-4
O=C(CN(C(=O)CNS(=O)(=O)c1ccc(F)cc1)c1ccccc1)NCc1ccco1	-2	-2	8	8	-1
C[C@H](NC(=O)N1CCn2c1nc1ccccc12)C(=O)NC1CC1	-85*	0	-2	-23	-3
O=C(O)CCCNC(=O)CCCn1nnc2ccccc2c1=O	5	1	0	32*	-2
CCOC(=O)c1ccc(OCc2c(C)noc2C)cc1	6	0	1	7	6
O=[N+]([O-])c1ccc(-c2nc(-c3cccs3)c(-c3cccs3)[nH]2)cc1	-11	0	38*	3	-2
COC(=O)N/N=C/c1cc(N=Nc2ccccc2)ccc1O	-34*	0	5	-7	-6
CCc1cccc(NS(=O)(=O)c2ccc(-n3cccn3)cc2)c1	-2	0	13	0	-4
c1cc2c3c(cccc3c1)NC1(CCC3(CC1)Nc1cccc4cccc(c14)N3)N2	-40*	4	14	-14	-1
Cc1ccc(CNC(=O)/C(C#N)=C/c2ccc(C)s2)cc1	-25	-1	5	-9	-10
CCC(=O)Nc1nnc(S(=O)(=O)N2CCc3ccccc32)s1	8	3	0	21	-4
O=C(N/C(C(=O)N1CCOCC1)=C(\Sc1ncccn1)c1ccccc1)c1ccccc1	10	1	3	0	-2
Cc1ccc(OCC(=O)OCCN2C(=O)c3ccccc3C2=O)cc1C	4	0	1	-3	0
CC(Oc1ccccc1)C(=O)Nc1cccc(-c2nc3ccccc3[nH]2)c1 (stereo unspecified)	-40*	0	14	3	-9
COc1ccc(NS(=O)(=O)c2cccc(C(=O)N(C)Cc3cccs3)c2)cc1	-25	-1	17	5	-8
O=C(C1CCCN(S(=O)(=O)c2cccc3nonc23)C1)N1CCC(Cc2ccccc2)CC1 (stereo unspecified)	0	1	2	2	0
CC(=O)Nc1ccc(NC(=O)c2ccc([N+](=O)[O-])cc2Cl)cc1	15	1	4	-3	5
O=C(CSc1ccc(S(=O)(=O)N2CCOCC2)cn1)Nc1ccc(F)c(F)c1	-57*	1	21	-8	-2
O=C(CN1CCOCC1)NNC(=O)c1ccc([N+](=O)[O-])cc1	7	0	2	2	2
